# Test results reported in PubChem BioAssay (NCATS).
# Unmarked numbers belong to inactive results. The source made the active and inactive calls. No rule for the calls is given here.
# Tested on: HIV-1 nucleocapsid protein NCp7 (binding to TG oligonucleotide)
# Experiment: HIV Nucleocapsid (AID 346);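 also: potency is for inhibitors that block NC binding and lower polarization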
# Details: HIV-1 NC / fluorescein-TGTGTGTG probe, fluorescence polarization
# How it was run: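 Fluorescence polarization binding of 100 nM HIV-1 NC to 10 nM fluorescein-labelled TG4xF oligonucleotide. Buffer was Hepes pH 7.5 with 250mM NaCl, 1uM ZnCl2, TCEP and 2-mercaptoethanol. Compounds were incubated 1 hr at room temperature before the read.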
# Potency is read from the fitted curve at half-maximal effect.
row,SMILES,Potency
1,O=c1c(-c2ccc(F)cc2)nc2cncnc2n1-c1ccccc1,> 20 µM
2,Cn1cccc1C(=O)N1CCC2(CCN(Cc3nccs3)CC2)CC1,> 20 µM
3,COCCNc1nc(-c2ccccc2OC)nc2ccccc12,> 20 µM
4,Cc1nc2cnc(N3CCN(C)CC3)nc2n(C)c1=O,> 20 µM
5,O=S(=O)(c1ccccc1)N1CCC2(CCCN(Cc3ccncc3)C2)CC1,> 20 µM
6,COc1ccc(C(=O)N2CCC3(CCCN(C(=O)Nc4cccc(C#N)c4)C3)CC2)cc1,> 20 µM
7,COc1cccc(Cn2c(=O)c(-c3ccc(Cl)cc3)nc3cnc(N4CCN(C)CC4)nc32)c1,> 20 µM
8,COc1ccc(-c2nc3cnc(Nc4ccccc4)nc3n(C[C@H]3CCCO3)c2=O)cc1,> 20 µM
9,O=c1c(-c2ccccc2)nc2cnc(Oc3cccc(Cl)c3)nc2n1C[C@H]1CCCO1,> 20 µM
10,COc1cccc(-c2nccc(NCc3cccnc3)n2)c1,> 20 µM
11,Cn1c(=O)c(-c2ccc(F)cc2)nc2cnc(OCc3ccccc3)nc21,> 20 µM
12,COc1ccc(-n2c(=O)c(-c3cccs3)nc3cnc(Oc4ccccc4)nc32)cc1,> 4 µM
13,COc1ncc2nc(C)c(=O)n(CCC#N)c2n1,> 20 µM
14,COCCNc1ncnc2ccc(-c3ccoc3)cc12,> 20 µM
15,Cc1cnc(CNc2nc(-c3ccc(C(=O)N(C)C)cc3)nc3ccccc23)cn1,> 20 µM
16,Cc1noc(C)c1-c1nc(NCc2cccnc2)c2ccccc2n1,> 20 µM
17,COc1ccccc1CNc1ncnc2ccc(-c3ccc4c(c3)OCO4)cc12,> 20 µM
18,O=c1c(-c2cccc(F)c2)nc2cncnc2n1Cc1ccc(F)cc1,> 20 µM
19,c1csc(CNc2ncnc3ccc(-c4ccoc4)cc23)c1,> 20 µM
20,COc1ccc(CNc2ccnc(-c3ccc4c(c3)OCO4)n2)c(OC)c1,> 20 µM
21,COc1ccc(C(=O)N2CCC[C@@]3(CCN(c4cccc(-c5ccccc5)c4)C3)C2)cc1,> 20 µM
22,O=C(c1ccncc1)N1CCC2(CC1)CCN(c1ccc(-c3ccccc3)cc1)CC2,> 20 µM
23,Clc1ccccc1-c1nc(NCCN2CCOCC2)c2ccccc2n1,> 20 µM
24,COc1ncc2nc(-c3cn(C)c4ccccc34)c(=O)n(Cc3ccc(F)cc3)c2n1,> 20 µM

row,SMILES,Potency
1,CNc1nc(-c2ccccc2OC)nc2ccccc12,> 20 µM
2,COCCn1c(=O)c(-c2cccc(C#N)c2)nc2cnc(Nc3ccccc3)nc21,5.18 µM (active)
3,Cn1cccc1C(=O)N1CCC2(CC1)CN(c1ccccn1)C2,> 20 µM
4,Cc1cnc(CNc2ncncc2-c2cccc(C#N)c2)cn1,> 20 µM
5,N#Cc1cccc(-c2nc3cnc(Oc4cccc(Cl)c4)nc3n(C3CC3)c2=O)c1,> 20 µM
6,COc1ccc(CNc2nc(-c3cccc(C#N)c3)nc3ccccc23)c(OC)c1,> 20 µM
7,CCNc1ncc2nc(-c3ccc(Cl)cc3)c(=O)n(C)c2n1,> 20 µM
8,Cc1noc(C)c1C(=O)N1CCC2(CCCN(Cc3ccc(C#N)cc3)C2)CC1,> 20 µM
9,O=c1c(CCc2ccccc2)nc2cnc(Oc3ccccc3)nc2n1C1CC1,> 20 µM
10,COCC(=O)N1CCC2(CC1)CN(c1ccccc1)C2,> 20 µM
11,COc1ccc(C(=O)N2CCC3(CCCN(c4ccccn4)C3)CC2)cc1,> 20 µM
12,COc1ccc(CNc2nc(-c3ccoc3)nc3ccccc23)c(OC)c1,> 20 µM
13,O=C(c1cnccn1)N1CCC2(CCCN(c3ccccc3)C2)CC1,> 20 µM
14,CCNc1ncc2nc(CCc3ccccc3)c(=O)n(C)c2n1,> 20 µM
15,O=c1c(-c2cc(F)cc(F)c2)nc2cnc(N3CCNCC3)nc2n1C1CC1,> 20 µM
16,COc1ccc(NC(=O)N2CC3(CCN(C(=O)c4ccc(OC)cc4)CC3)C2)cc1,> 20 µM
17,CN(C)c1ccc(-c2nc(NCCc3cnc[nH]3)c3ccccc3n2)cc1,> 20 µM
18,COc1ccccc1CNc1ncnc2ccc(-c3cccnc3)cc12,> 20 µM
19,O=C(c1cc(C(F)(F)F)cc(C(F)(F)F)c1)N1CCC2(CC1)CN(Cc1ccccc1)C2,> 20 µM
20,Cn1c(=O)c(-c2cccs2)nc2cnc(N3CCOCC3)nc21,> 20 µM
21,COCCNc1ccnc(-c2ccccc2C)n1,> 20 µM
22,O=S(=O)(c1ccccc1)N1CCC2(CCN(C(c3ccccc3)c3ccccc3)CC2)CC1,> 20 µM
23,CCNc1ncc2nc(-c3ccc(OC)cc3)c(=O)n(CCOC)c2n1,> 20 µM
24,Cc1cccc(CNc2cc(-c3c(C)noc3C)ncn2)c1,> 20 µM

row,SMILES,Potency
1,Cc1cnc(CNc2ncnc3ccc(-c4ccccc4C(F)(F)F)cc23)cn1,> 20 µM
2,O=S(=O)(c1ccccc1)N1CCC[C@@]2(CCN(C(c3ccccc3)c3ccccc3)C2)C1,> 20 µM
3,N#Cc1ccc(CN2CC3(CCN(C(=O)c4cc(C(F)(F)F)cc(C(F)(F)F)c4)CC3)C2)cc1,> 20 µM
4,COc1ccc2[nH]cc(CCNc3cc(-c4cccnc4)ncn3)c2c1,> 20 µM
5,COc1ccccc1CNc1nc(-c2ccc(C(=O)N(C)C)cc2)nc2ccccc12,> 20 µM
6,c1ccc2c(N3CCOCC3)nc(-c3ccoc3)nc2c1,> 20 µM
7,COc1cccc(Cn2c(=O)cnc3cnc(Nc4cccc(OC)c4)nc32)c1,> 20 µM
8,COCC(=O)N1CCC[C@@]2(CCN(Cc3ccccc3)C2)C1,> 20 µM
9,Cc1noc(C)c1-c1nccc(NCc2ccccc2)n1,> 20 µM
10,COc1ccc(CNc2ncnc3ccc(-c4ccc5c(c4)OCO5)cc23)c(OC)c1,> 20 µM
11,O=c1cnc2cnc(N3CCNCC3)nc2n1Cc1ccc(F)cc1,> 20 µM
12,COC(=O)N1CCC2(CC1)CCN(c1ccncc1)CC2,> 20 µM
13,O=C(c1ccco1)N1CCC2(CCN(Cc3nccs3)CC2)CC1,> 20 µM
14,COc1ccccc1-c1cncnc1Nc1ccc(F)cc1,> 20 µM
15,CN(C)Cc1ccccc1-c1nc(NC2CC2)c2ccccc2n1,> 20 µM
16,CN(C)c1ccc(-c2nc(N(C)C)c3ccccc3n2)cc1,> 20 µM
17,CN1CCN(c2ncc3nc(CCc4ccccc4)c(=O)n(C)c3n2)CC1,> 20 µM
18,Cn1c(=O)c(-c2ccc(Cl)cc2)nc2cnc(N3CCOCC3)nc21,> 20 µM
19,CN1CCC2(CC1)CCN(C(=O)c1ccncc1)CC2,> 20 µM
20,COc1ccccc1CN1CC2(CCN(S(C)(=O)=O)CC2)C1,> 20 µM
21,O=c1c(-c2ccc(F)cc2)nc2cnc(N3CCNCC3)nc2n1-c1ccccc1,> 20 µM
22,COc1ccc(C(=O)N2CCC[C@@]3(CCN(Cc4ccccc4)C3)C2)cc1,> 20 µM
23,CN1CCN(c2ncc3nc(-c4ccc(Cl)cc4)c(=O)n(Cc4ccc(F)cc4)c3n2)CC1,> 20 µM
24,CN(C)C(=O)c1ccc(-c2nccc(NCc3ccccc3)n2)cc1,> 20 µM

row,SMILES,Potency
1,Cc1ccccc1-c1cncnc1NC1CCNCC1,> 20 µM
2,COc1ccccc1CN1CC2(CCN(C(=O)c3cccc(F)c3)CC2)C1,> 20 µM
3,COc1ccc(-n2c(=O)c(-c3ccc(F)cc3)nc3cnc(OC)nc32)cc1,> 20 µM
4,COCCn1c(=O)c(-c2ccc(F)cc2)nc2cncnc21,> 20 µM
5,COc1ncc2nc(-c3ccc(Cl)cc3)c(=O)n(C[C@H]3CCCO3)c2n1,> 20 µM
6,CC(=O)N1CCC2(CCCN(c3ccccc3)C2)CC1,> 20 µM
7,COc1cccc(Cn2c(=O)c(-c3cc(F)cc(F)c3)nc3cncnc32)c1,> 20 µM
8,CCNc1ncc2nc(-c3ccc(Cl)cc3)c(=O)n(Cc3ccc(F)cc3)c2n1,14 µM
9,COCCn1c(=O)cnc2cnc(N3CCOCC3)nc21,> 20 µM
10,CN1CCN(c2nc(-c3cccnc3)nc3ccccc23)CC1,> 20 µM
11,COc1ccc(Oc2ncc3nc(CCc4ccccc4)c(=O)n(C)c3n2)cc1,> 20 µM
12,Cc1ccccc1-c1nc(-n2ccnc2)c2ccccc2n1,> 20 µM
13,COc1ccc(NC(=O)N2CC[C@@]3(CCCNC3)C2)cc1,> 20 µM
14,CN(C)c1ncc2ncc(=O)n(Cc3cccs3)c2n1,> 20 µM
15,O=C(c1ccco1)N1CCC2(CCN(Cc3cc(C(F)(F)F)cc(C(F)(F)F)c3)CC2)CC1,> 20 µM
16,O=C(Nc1cccc(F)c1)N1CCC2(CC1)CCN(C(=O)c1cc(C(F)(F)F)cc(C(F)(F)F)c1)CC2,> 20 µM
17,N#CCCn1c(=O)cnc2cnc(OCc3ccccc3)nc21,> 20 µM
18,CN(C)c1ccc(-c2cncnc2N(C)Cc2ccco2)cc1,> 20 µM
19,COc1ccc(CNc2ncnc3ccc(-c4ccoc4)cc23)c(OC)c1,> 20 µM
20,COc1cccc(-c2nccc(NC3CCNCC3)n2)c1,> 20 µM
21,FC(F)(F)c1ccccc1-c1cc(NCCN2CCOCC2)ncn1,> 20 µM
22,Cn1cccc1C(=O)N1CCC2(CCCN(Cc3nccs3)C2)CC1,> 20 µM
23,COc1ccc(-n2c(=O)c(-c3ccc(Cl)cc3)nc3cnc(N4CCOCC4)nc32)cc1,> 20 µM
24,Cc1noc(C)c1-c1cc(Nc2ccc(F)cc2)ncn1,> 20 µM

row,SMILES,Potency
1,COc1ccccc1-c1ccc2ncnc(NC3CC3)c2c1,> 20 µM
2,COc1cccc(Cn2c(=O)c(-c3cn(C)c4ccccc34)nc3cnc(N4CCOCC4)nc32)c1,> 20 µM
3,COCCn1c(=O)c(-c2ccc(Cl)cc2)nc2cncnc21,> 20 µM
4,CS(=O)(=O)Nc1cccc(-c2cncnc2Nc2ccccc2)c1,> 20 µM
5,COc1cccc(Cn2c(=O)c(C)nc3cnc(N(C)C)nc32)c1,> 4 µM
6,COc1ccccc1CN1CCCC2(CCN(S(C)(=O)=O)CC2)C1,> 20 µM
7,N#Cc1cccc(-c2ccc3ncnc(NC4CCNCC4)c3c2)c1,> 20 µM
8,O=c1c(-c2ccc(F)cc2)nc2cnc(N3CCNCC3)nc2n1Cc1ccc(F)cc1,> 20 µM
9,COc1ccccc1-c1cc(N(C)Cc2ccco2)ncn1,> 20 µM
10,CN(Cc1ccco1)c1nc(-c2ccccc2C(F)(F)F)nc2ccccc12,> 20 µM
11,COc1cccc(Cn2c(=O)c(-c3ccc(Cl)cc3)nc3cnc(OC)nc32)c1,> 20 µM
12,Cc1cccc(CNc2ccnc(-c3ccc(C(=O)N(C)C)cc3)n2)c1,> 20 µM
13,COc1ccc2[nH]cc(CCNc3ncncc3-c3cccnc3)c2c1,> 20 µM
14,CCNc1ncc2nc(-c3ccc(OC)cc3)c(=O)n(C)c2n1,> 20 µM
15,CS(=O)(=O)Nc1cccc(-c2ccc3ncnc(N4CCOCC4)c3c2)c1,> 20 µM
16,O=C(Nc1cccc(F)c1)N1CCC2(CC1)CCN(C(=O)c1csnn1)CC2,> 20 µM
17,O=C(c1ccncc1)N1CCC2(CCCN(c3ccccc3)C2)CC1,> 20 µM
18,c1cncc(CNc2ccnc(-c3ccc4c(c3)OCO4)n2)c1,> 20 µM
19,O=c1c(-c2ccc(F)c(F)c2)nc2cncnc2n1C1CC1,> 20 µM
20,COc1ccccc1CCn1c(=O)c(-c2ccc(F)cc2)nc2cncnc21,> 20 µM
21,CN(Cc1ccco1)c1ncncc1-c1ccoc1,> 20 µM
22,CN1CC[C@@]2(CCCN(S(=O)(=O)c3ccccc3)C2)C1,> 20 µM
23,c1ccc(CNc2ncncc2-c2cccnc2)cc1,> 20 µM
24,CN(C)Cc1ccccc1-c1nc(N2CCOCC2)c2ccccc2n1,> 20 µM
